# Results as given in ChEMBL document CHEMBL3433997, “St. Jude Leishmania screening dataset” (2016).
# What was measured:
# Assay type in all cases: functional
# [1] = target: Solute carrier family 2, facilitated glucose transporter member 1 (Homo sapiens) (UniProt P11166); test: ST_JUDE_LEISH: Cytotoxicity at 2uM final concentration against transgenic Leishmania Mexicana promastigotes LmGLUT1 that are glucose transport deficient and complemented with the human glucose transporter GLUT1. Activity is measured by DNA content using SYBR green in vitro
# [2] = target: Hexose transporter 1 (Plasmodium falciparum) (UniProt O97467); test: ST_JUDE_LEISH: Cytotoxicity at 2uM final concentration against transgenic Leishmania Mexicana promastigotes LmPfHT that are glucose transport deficient and complemented with the Plasmodium falciparum hexose transporter. Activity is measured by DNA content using SYBR green in vitro
# [3] = target: Glucose transporter (Leishmania mexicana) (UniProt O61059); test: ST_JUDE_LEISH: Cytotoxicity at 2uM final concentration against transgenic Leishmania Mexicana promastigotes LmGT2 that are glucose transport deficient and complemented with the L. Mexicana glucose transporter 2. Activity is measured by DNA content using SYBR green in vitro
# Sequence of Solute carrier family 2, facilitated glucose transporter member 1 (Homo sapiens) (P11166 whole entry): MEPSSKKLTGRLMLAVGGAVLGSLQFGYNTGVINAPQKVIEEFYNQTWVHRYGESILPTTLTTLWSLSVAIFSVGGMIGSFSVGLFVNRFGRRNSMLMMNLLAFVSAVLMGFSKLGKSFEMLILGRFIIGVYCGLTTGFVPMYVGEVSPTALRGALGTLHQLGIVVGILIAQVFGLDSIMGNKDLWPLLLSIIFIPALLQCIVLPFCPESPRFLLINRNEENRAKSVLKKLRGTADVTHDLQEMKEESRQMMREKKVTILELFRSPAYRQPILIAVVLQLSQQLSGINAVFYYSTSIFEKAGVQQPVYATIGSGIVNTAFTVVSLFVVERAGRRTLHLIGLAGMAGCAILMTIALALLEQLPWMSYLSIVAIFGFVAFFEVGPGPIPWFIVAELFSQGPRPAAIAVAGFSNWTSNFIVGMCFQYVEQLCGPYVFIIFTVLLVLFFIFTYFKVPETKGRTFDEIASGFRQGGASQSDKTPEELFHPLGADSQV
SMILES,inhibition [1] [%],inhibition [2] [%],inhibition [3] [%]
Cc1cc(N[C@@H](CC(C)C)C(=O)NCCc2ccccc2)nc(NCc2ccccc2C)n1,2.23,4.73,-0.21
CC1(C)NC(N)=NC(=N)N1OCc1cc(Cl)cc2c1OCOC2,2.73,-0.07,0.71
CCc1cc(NC(=O)Nc2ccnc3ccccc23)ccc1OC,19,17.9,11.6
CCC1(c2ccccc2)N=C(N)N(CCCc2ccccc2)C1=O (stereo not drawn),2.53,1.89,0.85
Cn1nccc1C(=O)NCCNCc1ccc(-c2cccc(-c3nc4ccccc4[nH]3)c2)cc1,-0.28,-0.94,0.68
Cc1nnsc1C(=O)Nc1cccc(-c2cccc(-c3nc4cc(C(F)(F)F)ccc4[nH]3)c2)c1,6.42,6.2,6.93
Fc1ccc2[nH]c(-c3cccc(-c4cccc(CN5CCN(c6ccncc6)CC5)c4)c3)nc2c1,0.24,1.73,0.3
COc1ccc2nccc([C@@H](O)CN3CCC(NCc4nc5c(OCc6ccccc6)cccc5[nH]4)CC3)c2c1,4.97,3.37,4.99
Cn1c2c(c3ccccc31)CN(CCC1(c3ccc(Cl)c(Cl)c3)CN(C(=O)c3ccccc3)CCO1)CC2 (stereo not drawn),2.15,1.72,2.38
CCN(CC)CCNc1cc(C)nc(NC(=N)Nc2ccc(Cl)cc2)n1,6,6.42,5.89
O=c1cc(NCCCCNCc2cccc(Cl)c2)[nH]c2ccccc12,3.6,3.79,1.87
COc1ccc(-c2nc3cc4ccccc4nc3[nH]2)c(OCC(O)CNC(C)C)c1 (stereo not drawn),-1.53,1.33,1.21
Nc1nc(F)nc2nc[nH]c12,29.6,29.2,22
CC(C)Cn1cc(C2CCN(CCN3CCC(CNC(=O)c4ccc(-c5ccc(C(F)(F)F)cc5)cc4)CC3)CC2)c2ccccc21,2.78,3.07,2.25
COc1ccc(CN2CCCC(OC(c3ccc(F)cc3)c3ccc(F)cc3)C2)c(O)c1 (stereo not drawn),9.08,8.89,9.65
OC1CCCN(Cc2ccc(-c3ccc(-c4nc5cc(F)ccc5[nH]4)s3)cc2)C1 (stereo not drawn),3.05,2.51,1.76
Cc1cc(=NN=Cc2cccc(F)c2)c2ccc(F)cc2[nH]1,10.5,7.85,7.27
CC(C)C[C@H](Nc1ccc(C#N)c2ccccc12)C(=O)NC(C)(C)C12CC3CC(CC(C3)C1)C2,4.34,5.78,2.11
O=C(NC1CCCc2ccccc21)C1CCCN(C(=O)c2ccc(O)c(-c3ccc(Cl)c(Cl)c3)c2)C1 (stereo not drawn),1.28,2.04,2.38
CCn1nc(C(=O)NC2CCOc3ccccc32)c2ccccc2c1=O (stereo not drawn),-1.12,-0.92,-3.49
CCNc1cc(C(=O)N[C@@H](Cc2ccccc2)[C@H](O)CNC(C)(C)Cc2ccccc2)cc(N2CCCC2=O)c1,3.58,0.61,0.81
CC(=O)Nc1ccc(CN2CCC(NC(=O)c3ccc(-c4cccc(C(F)(F)F)c4)s3)CC2)cc1,0.69,0.42,-4.9
c1ccc2[nH]c(CN(Cc3nc4ccccc4[nH]3)Cc3nc4ccccc4[nH]3)nc2c1,-2.76,1.73,-0.29
Clc1ccc(Cl)c2[nH]c(CNCCCNc3nc4ccccc4[nH]3)cc12,0.92,2.67,1.29

SMILES,inhibition [1] [%],inhibition [2] [%],inhibition [3] [%]
Cc1ccccc1C1CCN(C2CCC(NC(=O)c3cncc(-c4ccccc4)c3)CC2)CC1 (stereo not drawn),6.15,6.33,3.53
COc1ccc2nccc([C@@H](O)CN3CCC(NC(=O)c4ccc(Cl)c(Cl)c4)CC3)c2c1,25.5,41.7,18.8
FC(F)(F)c1ccc(COc2cc(Cl)ccc2Cn2ccnc2)cc1,14,9.99,7.28
COc1ccc(Nc2ncc3c(-c4cccc(NC(=O)Cc5cccc(F)c5)c4)c[nH]c3n2)cc1OC,5.69,3.23,4.39
COc1ccc2nccc([C@@H](O)CN3CCC(NCc4ccc5nnsc5c4)CC3)c2c1,-1.03,0.44,-0.67
COc1cc(/C=N/Nc2nc(Nc3ccccc3)nc(Nc3ccccc3)n2)ccc1OCc1ccccc1[N+](=O)[O-],4.18,3.92,0.87
Cc1nc(-c2nc(NCc3ccc4c(c3)OCO4)ncc2-c2ccsc2)sc1C,-0.05,-0.48,0.68
O=C(Nc1ccc(Cn2ncc(N3CCCNCC3)c(Cl)c2=O)cc1)Nc1ccc(OCc2ccccc2)cc1,-0.85,-0.65,-1.2
O=C(NCc1ccc(F)cc1)Nc1ccc(-c2cccc(-c3nc4cc(F)ccc4[nH]3)c2)cc1,7.44,6.92,-1
CCN(CC)CCCC(C)Nc1c2ccccc2nc2ccc3ccccc3c12 (stereo not drawn),1.95,2.89,2.22
Cc1nc(C)c(-c2ccc(C(=O)c3ccc(Cl)cc3)cc2)c(O)c1Br,1.02,1.24,0.57
O=C(NC1CCN(Cc2ccccc2)CC1)c1ccc(-c2nc3cc(Cl)c(Cl)cc3[nH]2)s1,0.03,1.08,1.39
OC1CCC(Nc2ccc3ncc(-c4ccc5ccccc5c4)n3n2)CC1 (stereo not drawn),1.14,3.23,3.53
CC1CCN(CC[C@H]2CCCN2S(=O)(=O)c2cccc(NC(=O)c3ccc(-c4ccc(Cl)cc4)o3)c2)CC1,-0.33,1.69,-0.14
CCCNC(=O)c1ccnc(-c2ccc(CNC3Cc4ccccc4C3)cc2)c1,1.45,1.35,-0.22
OCCN1CCN(Cc2cccc(-c3ccc(-c4nc5cc(C(F)(F)F)ccc5[nH]4)s3)c2)CC1,2.38,-3.19,0.82
CCc1nc2c(cnn2CC)c(NC2CCOCC2)c1CNC(=O)c1ccoc1C,6.4,6.38,2.97
O=C(/C=C/c1ccc(Cl)c(Cl)c1)NCCCCCCN1CCN(C(=O)Nc2ccc(F)c(Cl)c2)CC1,13.8,11.5,14.1
COc1cc(C)nc2ccc(NC(=O)COCC(=O)Nc3ccc4nc(C)cc(OC)c4c3)cc12,4.3,3.83,3.64
CCOc1ccccc1NC(=O)C(Sc1nc(C)cc(C)c1C#N)c1ccccc1 (stereo not drawn),6.11,3.77,6.45
CCc1cc2c(=O)c(-c3nc(C)cs3)c([C@H](N)Cc3ccc(O)cc3)oc2cc1O,2.9,2.34,7.8
Oc1ccc2ccccc2c1CNCC1CCCCC1,0.28,3.31,2.73
CN1CCN(S(=O)(=O)c2cccc(Nc3nccc(N(C)c4ccc5c(c4)nc(NC(=O)c4cccs4)n5C)n3)c2)CC1,-0.55,0.27,1.49
Cc1cnn(-c2cccc(C(=O)NC3CCC(CCN4CCc5ccc(C#N)cc5CC4)CC3)c2)c1 (stereo not drawn),1.35,6.24,-0.22

SMILES,inhibition [1] [%],inhibition [2] [%],inhibition [3] [%]
O=C(/C=C/c1ccc(I)cc1)NCCCCCN1CCC(c2c[nH]c3ccc(O)cc23)CC1,1.49,1.64,1.49
CC(CN1CCN(C)CC1)C(=O)Nc1ccc(-c2ccc(-c3nc4ccccc4[nH]3)s2)cc1 (stereo not drawn),5.66,5.15,3.56
COc1ccc2ncc(F)c(CCN3CCC(NCc4cc(F)c5c(c4)OCCO5)CC3)c2n1,14.4,20.5,17.9
c1cc(-c2ccc(CN3CCN(c4ccncc4)CC3)cc2)cc(-c2nc3ccccc3[nH]2)c1,1.81,3.51,2.1
COc1cc2c(cc1OC)C(C)(C)CN1Cc3c(c(CO)c(OC)c(OC)c3OC)CC21 (stereo not drawn),4.54,3.72,4.31
CN(C)CCOc1ccc(NC(=O)NC(C)(C)c2nc(-c3ccc(Cl)c(O)c3)c(-c3ccncc3)[nH]2)cc1,-2.42,-2.62,-2.59
OC(CN1CCN(c2cccc(Cl)c2)CC1)C(c1ccccc1)c1ccccc1 (stereo not drawn),-1.02,2.99,-2.94
COC(=O)c1ccc(OCC(C)NCC(O)c2cccc(C(F)(F)F)c2)cc1 (stereo not drawn),10.7,8.32,8.64
CC1(C)CCCN(C(=O)c2cccc(-n3nc(-c4ccc(Cl)cc4)cc3N)c2)C1,2.79,1.98,2.07
COc1cc2c(cc1S(=O)(=O)c1ccc(NC(=O)Nc3ccc(F)cc3)cc1)CCN(C)CC2,3.01,2.22,3.04
Nc1nc(N)c2cc(N(Cc3ccccc3)Cc3ccccc3)ccc2n1,16.1,17.2,10.8
COc1cc(C(=O)Nc2cccc(-c3cn4cccc(C)c4n3)c2)cc(OC)c1OC,15.8,10.9,10.5
CCCc1cc(N2CCC(N3CCCC3)CC2)nc(Nc2ccc(Cl)cc2)n1,-1.71,2.3,0.85
CCNc1cc(C(=O)N[C@@H](Cc2ccccc2)[C@H](O)CNCc2cccc(OC)c2)c(OC)c(N2CCCCS2(=O)=O)c1,1.6,2.79,2.16
Fc1ccc(C(OCC2CCCN(Cc3cccc4cccnc34)C2)c2ccc(F)cc2)cc1 (stereo not drawn),2.49,0.62,-2.6
COc1ccc2nccc([C@@H](O)CN3CCC(NCc4ccc5c(c4)NC(=O)C(C)S5)CC3)c2c1 (stereo partly drawn),12.2,1.99,4.38
Cc1ccc(C(O)CNc2ccnc(Nc3cccc(-c4csc(C)n4)c3)n2)cc1 (stereo not drawn),-0.56,-1.05,-1.54
CCCCCCNC(=O)C1Cc2c([nH]c3ccc(Br)cc23)C2(CCN(Cc3ccccc3)CC2)N1 (stereo not drawn),45.6,15.5,30.9
CCNc1cc(C(=O)N[C@@H](Cc2ccccc2)[C@H](O)CN[C@H](C)C(C)(C)C)cc(N2CCCCS2(=O)=O)c1,2.2,1.95,2.33
COc1cc(CN2CCC(N3CCc4cc(NC(=O)c5cc(C)on5)ccc43)C2)ccc1F (stereo not drawn),2.18,2.25,3.34
Cc1ccc2[nH]c(-c3cc(-c4cccc(CCN5CCOCC5)c4)cnc3N)nc2c1,4.66,5.93,1.19
CCOC(=O)C1=C(C)NC2=C(C(=O)CC(C)(C)C2)C1c1ccc(Cl)cc1 (stereo not drawn),-1.57,0.77,0.29
Cn1nc(-c2cccc(CNC3CCc4ccccc43)c2)c2cnc(NCCCN3CCCC3)nc21 (stereo not drawn),29.9,32.6,25.9
